Test [1] can be described thus: qHTS assay to identify small molecule agonists of the vitamin D receptor (VDR) signaling pathway - cell viability counter screen (AID 743224; active = well fitted curve in the direction sought with a large enough effect in the repeat runs; an effect the other way counts as inactive or inconclusive; note: series mostly up to about 63 µM; nearly all actives have a fitted effect of over 50% in size). Summed up: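 Cytotoxicity counter screen: VDR-bla cells, 16 h compound exposure at 37C, 5% CO2; CellTiter-Glo luminescence, 30 min RT, same wells as bla read.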
For orientation: qHTS replaces the single test concentration by a dilution series.

Test [2] in a line: qHTS assay to identify small molecule antagonists of the vitamin D receptor (VDR) signaling pathway - cell viability counter screen (AID 743225; active = well fitted curve in the direction sought with a large enough effect in the repeat runs; an effect the other way counts as inactive or inconclusive; note: nearly all actives have a fitted effect of over 50% in size). Summed up: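 Viability counter screen run in the same wells as the beta-lactamase reporter assay: HEK 293T VDR-UAS-bla cells, 16 h compound exposure at 37C with 3 nM (final) 1-alpha,25-dihydroxyvitamin D3. CellTiter-Glo luminescence, 30 min, room temperature.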

Test [3] is described as follows: qHTS assay to identify small molecule agonists of the NFkB signaling pathway - cell viability counter screen (AID 1159515). Note: series mostly up to about 61 µM; nearly all actives have a fitted effect of over 55% in size. Summed up:
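ME-180 NFkB-bla cells, 2,000/well; overnight attach; compound 5 hr, 37 C/5% CO2; LiveBLAzer substrate 1.5 hr RT; then CellTiter-Glo in same wells, 30 min RT, luminescence read.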

Test [4] can be described thus: qHTS assay to identify small molecule agonists of the endoplasmic reticulum stress response signaling pathway (AID 1159516; active = well fitted activation curve with a large enough effect in the signal ratio in the repeat runs, not every such curve was filed as active; the % refers to the signal ratio). In short, it runs like this:
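HeLa ESRE-bla reporter line; cpd 5 h, 37 C/5% CO2; LiveBLAzer B/G FRET substrate 2 h RT; ex 405, em 460/530 nm.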

Test [5] can be described thus: qHTS assay to identify small molecule agonists of the endoplasmic reticulum stress response signaling pathway - cell viability counter screen (AID 1159517).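 Note: HeLa cells carrying an ER stress response element beta-lactamase reporter; series mostly up to about 61 µM; nearly all actives have a fitted effect of over 50% in size.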 Summed up:
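After overnight attachment, ESRE-bla HeLa cells were treated with Tox21 library compounds for 5 hr. CellTiter-Glo luminescence, read 30 min post-addition at room temperature, reported viability.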

Test [6] in a line: qHTS assay to identify small molecule antagonists of the retinoid-related orphan receptor gamma (ROR-gamma) signaling pathway - cell viability counter screen (AID 1159520; active = well fitted curve in the direction sought with a large enough effect in the repeat runs; an effect the other way counts as inactive or inconclusive; note: nearly all actives have a fitted effect of over 50% in size). In short, it runs like this: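 Cytotoxicity was read from cellular ATP (CellTiter-Glo luminescence) after 16 hr at 37 C with 1 uM doxycycline induction. The inducer was added 2 hr after compound transfer to Tet-on ROR gamma CHO cells.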

Test [7] has as its target Nuclear receptor ROR-gamma (Homo sapiens) (UniProt P51449). Nature of the test: qHTS assay to identify small molecule antagonists of the retinoid-related orphan receptor gamma (ROR-gamma) signaling pathway (AID 1159521; active = well fitted curve in the direction sought with a large enough effect in the repeat runs; an effect the other way counts as inactive or inconclusive). Summed up: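 Luminescence readout (ONE-Glo, 30 min RT) after 16 h doxycycline induction; loss of signal scored as antagonism. CHO cells with TET-inducible RORγ and RORE-LUC reporter; compounds added 2 h before 1 uM final doxycycline.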

The nature of test [8]: qHTS assay to identify small molecule agonists of the AP-1 signaling pathway - cell viability counter screen (AID 1159525). Note: nearly all actives have a fitted effect of over 55% in size. Note: potency is the fitted concentration of half-maximal effect. Summed up:
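Intracellular ATP by Cell Titer Glo luminescence (30 min, RT) in the same ME-180 AP-1-bla wells after the 5 h compound exposure at 37 °C. Normalised to tetra n-octyl ammonium bromide and DMSO controls.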

The nature of test [9]: qHTS assay to identify small molecule agonists of the AP-1 signaling pathway (AID 1159526). Note: potency is the fitted concentration of half-maximal effect.

Inconclusive results are not listed. Where a structure was tested more than once in an assay, its records may differ in their call. Active and inactive are the calls of the source. Unless noted, calls come from the whole dose curve.

`ClCCBr`: the call in test [1], in test [2], in test [3], in [4] and in test [5] was inactive. Besides, the Potency result in test [6], in test [7], in [8] and in test [9] was “inactive” throughout.
For `C#CC(C)(C)NC(=O)c1cc(Cl)cc(Cl)c1`, the compound was called inactive in test [1], in [2], in [3], in test [4] and in test [5]. Further, the Potency entry in [6], in test [8] and in [9] was “inactive” in each case.
As for `O=c1[nH]c2ccccc2c(=O)o1`, the call in test [1], in test [2], in test [3], in [4] and in [5] was inactive. Also, the Potency result in test [6], in test [7], in test [8] and in [9] was “inactive” in each case.
`COC(=O)c1ccccc1N`: the call in test [1], in [2], in test [3], in test [4] and in test [5] was inactive. For the same compound, the Potency entry in test [6], in test [7], in [8] and in test [9] was “inactive” throughout.
Take `CCC[N+](=O)[O-]`: the outcome in test [1], in test [2], in [3], in test [4] and in test [5] was inactive. The Potency result in [6] and in test [9] was “inactive” throughout. Moreover, the Potency in test [8] is 15.2 µM (active) and inactive.
For `O=NN1CCCCCCC1`, the compound was classed as inactive in test [1], in [2], in test [3], in test [4] and in test [5]. Also, the Potency result in [6] and in test [9] was “inactive” in each case.
Turning to `O=C(NC(=O)c1c(F)cccc1F)Nc1cc(Cl)c(OC(F)(F)C(F)C(F)(F)F)cc1Cl` (stereo not drawn), the call in test [1], in [2], in test [3], in [4] and in test [5] was inactive. For the same compound, the Potency entry in test [6] was “inactive”.
Regarding `COCCl`, the compound was classed as inactive in test [1], in test [2], in test [3], in [4] and in test [5]. Moreover, the Potency entry in [6], in test [7], in [8] and in test [9] was “inactive” in each case.
With `CC(C)(Cl)Cl`, the compound was called inactive in test [1], in test [2], in test [3], in test [4] and in test [5]. Moreover, the Potency result in test [6], in [8] and in test [9] was “inactive” each time.
Take `CCCCCCCCCCCC#N`: the outcome in test [1], in test [2], in test [3], in [4] and in test [5] was inactive. Further, the Potency entry in test [6], in [7], in test [8] and in [9] was “inactive” throughout.
Consider `CCOP(=S)(OCC)Oc1cnc2ccccc2n1`, for which the call in test [1], in [2], in [3], in test [4] and in test [5] was inactive. The Potency entry in test [6] and in [9] was “inactive” in each case.
`O=C(O)c1ccccn1`: the call in [1], in test [2], in test [3], in test [4] and in test [5] was inactive. Further, the Potency entry in test [6], in test [7], in [8] and in test [9] was “inactive” in each case.
`O=S(=O)(c1ccc(Cl)cc1)c1cc(Cl)c(Cl)cc1Cl`: the compound was called inactive in [1], in [2], in test [3], in test [4] and in test [5]. Moreover, the Potency entry in [6] and in [8] was “inactive” in each case.
Regarding `O=c1ccc(=O)[nH][nH]1`, the compound was called inactive in test [1], in test [2], in test [3], in [4] and in test [5]. The Potency entry in test [6], in [8] and in test [9] was “inactive” throughout.
For the compound `O=[N+]([O-])c1ccccc1`, the result in test [1], in test [2], in test [3], in [4] and in test [5] was inactive. For the same compound, the Potency entry in test [6], in test [8] and in test [9] was “inactive” each time.
Regarding `Nc1ccc(Oc2ccc(N)cc2)cc1`, the compound was classed as inactive in [1], in test [2], in test [3], in [4] and in [5]. Further, the Potency entry in [6], in test [8] and in test [9] was “inactive” throughout.
As to `CC(NC(C)(C)C)C(=O)c1cccc(Cl)c1` (stereo not drawn), the call in [1], in [2], in [3], in [4] and in test [5] was inactive. Also, the Potency result in [6] is “inactive”. Moreover, the Potency in test [9] was 36.8 µM (active).
Regarding `CN1C(=O)CN=C(c2ccccc2)c2cc(Cl)ccc21`, the compound was classed as inactive in test [1], in test [2], in [3], in test [4] and in test [5]. Further, the Potency entry in test [6], in test [7], in test [8] and in test [9] was “inactive” in each case.
With `Clc1cccc(Cl)c1Cl`, the outcome in test [1], in [2], in test [3], in [4] and in test [5] was inactive. For the same compound, the Potency result in [6], in [7], in test [8] and in test [9] was “inactive” in each case.
As to `C#CCN(C)[C@H](C)Cc1ccccc1`, the call in test [1], in test [2], in [3], in test [4] and in [5] was inactive. Besides, the Potency result in test [6] and in [9] was “inactive” each time.
Regarding `O=C1CCCN1`, the compound was classed as inactive in test [1], in [2], in [3], in test [4] and in test [5]. For the same compound, the Potency result in test [6], in test [7], in [8] and in test [9] was “inactive” throughout.
Regarding `CC(C)C#N`, the call in test [1], in test [2], in test [3], in [4] and in [5] was inactive. The Potency entry in test [6] and in test [9] was “inactive” each time.
Regarding `[N-]=[N+]=[N-]`, the call in test [1], in [2], in test [3], in test [4] and in [5] was inactive. The Potency entry in test [6] and in test [9] was “inactive” throughout.
Take `[O-][Cl+2]([O-])O`: the compound was classed as inactive in test [1], in test [2], in test [3], in test [4] and in test [5]. The Potency entry in test [6], in test [8] and in test [9] was “inactive” in each case.
Regarding `CC(C)N1C(=O)c2ccccc2NS1(=O)=O`, the outcome in [1], in [2], in [3], in [4] and in test [5] was inactive. Moreover, the Potency entry in test [6], in test [8] and in test [9] was “inactive” throughout.
For the compound `CCc1cccc(C)c1N(C(=O)CCl)C(C)COC` (stereo not drawn), the compound was called inactive in [1], in test [2], in [3], in test [4] and in test [5]. In addition, the Potency entry in test [6], in test [8] and in test [9] was “inactive” in each case.
For the compound `COC(=O)NC(=S)Nc1ccccc1NC(=S)NC(=O)OC`, the outcome in test [1], in test [2], in [3], in [4] and in test [5] was inactive. The Potency result in test [6] and in test [9] was “inactive” in each case.
Take `C1CC2OC2CC1C1CO1` (stereo not drawn): the result in [1], in [2], in test [3], in test [4] and in test [5] was inactive. Further, the Potency entry in [6] and in test [9] was “inactive” in each case.
Take `CCC(C)(CC)c1cc(NC(=O)c2c(OC)cccc2OC)on1`: the compound was called inactive in test [1], in test [2], in [3], in [4] and in test [5]. Besides, the Potency entry in test [6], in test [8] and in test [9] was “inactive” throughout.
Consider `Clc1ccc(Cl)cc1`, for which the call in [1], in test [2], in test [3], in test [4] and in test [5] was inactive. Also, the Potency entry in [6], in [7] and in [9] was “inactive” in each case.

These data come from PubChem BioAssay (Tox21).
